AC50 and activity, negative = inhibition data for 45 molecules are collected here from PubChem BioAssay AID1851 (National Center for Advancing Translational Sciences (NCATS), 2009).

Several values for one entry are separate records, joined by “and”; a condition that tells them apart may be missing. Equal entries are not always repeated. In all, about 16,000 compounds went through this assay and about 5,800 (36%) were called active. Not shown: some 23% with an inconclusive outcome. The call rests on the fitted dose curve; in most records, active means well fitted curve in the direction sought with a large enough effect; inconclusive means small, poorly fitted or top-dose-only effect, or effect the other way; inactive means no such curve, though single readings can be large or run the other way. The list shows a part of the results. More than one record can exist for a structure, and the calls need not agree.
On the % scale 0 is the no-effect control and ±100 the full control effect.

For the experiment, the target named is Cytochrome P450 2C19 (Homo sapiens) (UniProt P33261). In words: Cytochrome panel assay with activity outcomes. Conditions: recombinant CYP, pro-luciferin dealkylation, luminescence, p450-cyp2c19; series mostly up to 57.1 µM. Here is the method: The P450 gene superfamily is involved in the metabolism and clearance of xenobiotics. This assay used various human CYP P450 isozymes to measure the dealkylation of various pro-luciferin substrates to luciferin. The luciferin is then measured by luminescence after the addition of a luciferase detection reagent. Pro-luciferin substrate concentration in the assay was equal to its KM for its CYP P450 isozyme. Inhibitors and some substrates limit the production of luciferin, and decrease measured luminescence.
Chain of Cytochrome P450 2C19 (Homo sapiens) (P33261 whole entry, looked up): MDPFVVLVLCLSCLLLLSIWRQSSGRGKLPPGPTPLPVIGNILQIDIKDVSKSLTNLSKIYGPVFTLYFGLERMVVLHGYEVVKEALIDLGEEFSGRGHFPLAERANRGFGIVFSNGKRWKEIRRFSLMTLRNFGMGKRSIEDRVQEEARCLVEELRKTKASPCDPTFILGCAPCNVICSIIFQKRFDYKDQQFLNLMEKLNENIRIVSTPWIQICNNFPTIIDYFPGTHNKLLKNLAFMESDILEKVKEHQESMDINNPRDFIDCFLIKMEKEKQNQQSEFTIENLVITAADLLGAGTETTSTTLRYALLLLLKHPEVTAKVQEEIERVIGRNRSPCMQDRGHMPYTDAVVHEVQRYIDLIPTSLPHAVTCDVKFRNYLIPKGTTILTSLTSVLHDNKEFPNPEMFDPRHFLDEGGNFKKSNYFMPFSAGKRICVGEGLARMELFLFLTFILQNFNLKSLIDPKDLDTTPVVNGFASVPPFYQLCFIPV
NCGC Assay Protocol Summary:
1, Reagent, 2 uL, Isozyme and Pro-Luciferin
2, Library compounds, 23 nl, 40 uM to 0.24 nM dilution series
3, Controls, 23 nl, Isozyme specific inhibitor
4, Reagent, 2 uL, NADPH regeneration solution
5, Incubation time, 60 min, Isozyme specific temperature
6, Reagent, 4ul, Detection reagent
7, Incubation time, 20 min, Isozyme specific temperature
8, Detection, 1 sec, ViewLux luminescent read
The luciferase-based P450-GloTM Screening Systems were obtained from Promega (Madison, WI) for CYP 1A2 (V9770), CYP 2C9 (V9790), CYP2 C19 (V9880), CYP 2D6 (V9890), and CYP 3A4 Luciferin-PPXE (V9910) and were adapted for 1,536-well microplates and an automated protocol. The control compounds furafylline for 1A2 (F124), sulfaphenazole for CYP 2C9 (S0758), ketoconazole for CYP 2C19 (K1003), quinidine for 2D6 (Q3625), and ketoconazole for 3A4 (K1003) were purchased from Sigma Aldrich (St. Louis, MO). Recombinant P450 enzymes were obtained from baculovirus constructs expressed in insect cells (BD/Gentest).
Medium-binding white solid Kalypsys plates used. Mixtures kept on ice. 1A2: 10 nM 1A2, 100 uM Luc-ME, 100 mM KPO4; 2C9: 10 nM 2C9, 100 uM Luc-H, 25 mM KPO4; 2C19: 5 nM 2C19, 10 uM Luc-H EGE, 50 mM KPO4; 2D6: 5 nM 2D6, 30 uM Luc-ME EGE, 100 mM KPO4; 3A4: 10 nM, 25 uM Luc-PPXE. All amounts are reflected in their final concentration, working concentration is 2x.
NADPH regeneration solution: 1.3 mM NADP+, 3.3 mM glucose-6-phosphate, 3.3 mM MgCl2, 0.4 U/mL glucose-6-phosphate dehydrogenase for all isozymes, 200 mM KPO4 for 3A4. Mixture prepared at RT but kept on ice during automated run.
RT incubation in auxilliary plate hotel for 1A2, 2D6, and 3A4; 37C for 2C9 and 2C19.
Keywords: P450, CYP1A2, CYP2C19, CYP2C9, CYP2D6, CYP3A4, Luciferase, MLSMR, MLSCN, NIH Roadmap, qHTS, NCGC
Turning to `Cc1ccc(S(=O)(=O)NCC2CCC(C(=O)N3CCC4(CC3)OCCO4)CC2)cc1` (stereo unspecified), the AC50 is 14.1 µM (active). Same read-out and setting: in the case of `CC(C(=O)c1c[nH]c2ccccc12)N1CCSCC1` (stereo unspecified) it was 8.91 µM (active); in that of `Cn1cc(C(=O)C(=O)N[C@H]2CN3CCC2CC3)c2ccccc21`, “inactive”. On the same count and under the same terms, in the case of `COc1ccc(OC)c([C@H](O)[C@H](C)N)c1` it was “inactive”; in that of `C[C@H](N)Cc1c[nH]c2ccc(O)cc12`, “inactive”.

Consider `COc1ccc2c(c1)CN([C@H](C)[C@@H]1CC[C@@H]3[C@H]4CC[C@H]5C[C@@H](O)CC[C@@]5(C)[C@H]4CC[C@]31C)CO2`, for which the AC50 was 1 µM (active). Same read-out and setting: in the case of `c1ccc2sc(C3(N4CCCCC4)CCCCC3)cc2c1` it was “inactive”; in that of `O=C1CCCCCC1C1(O)C(=O)Nc2ccc(Br)cc21` (stereo unspecified), 4.47 µM (active); in that of `c1ccc2nc(N3CCNCC3)ccc2c1`, “inactive”. Regarding `CC1=NN(c2ccc(S(=O)(=O)O)cc2C)C(=[OH+])[C@H]1N=Nc1cc(S(=O)(=O)O)ccc1C(=O)O.O.[Cr]`, the activity, negative = inhibition was 33.2% [at 11.4 µM] (inactive). Turning to `C[C@H]1CC[C@]2(OC1)O[C@@H]1C[C@@H]3[C@@H]4CC[C@H]5C[C@@H](O)CC[C@]5(C)[C@@H]4CC(=O)[C@@]3(C)[C@H]1[C@@H]2C`, the AC50 entry is “inactive”. On to `Nc1nc2ccc(Cl)cc2c2nc(-c3ccco3)nn12`, for which the AC50 result was “inactive”. On to `COc1cc2c(c(OC)c1OC)-c1ccc(O)c(=O)cc1[C@H](N)CC2`, for which the AC50 entry is “inactive”. Regarding `CC(=O)O[C@H]1CC[C@@]2(C)[C@@H](CC[C@H]3[C@H]2CC(=O)[C@@]2(C)[C@@H]3C[C@H]3CC(C)=CC(=O)[C@H]32)C1`, the activity, negative = inhibition is -7.79% [at 11.4 µM] (inactive).

On to `NN=C(N)N`, for which the AC50 entry was “inactive”. Turning to `C[C@@H]1Cc2cc3c(cc2C(c2ccc(N)cc2)=NN1)OCO3`, the AC50 is 2 µM (active). Still for that read-out and setting: in the case of `CC[N+](CC)(CC)CCOc1cccc(OCC[N+](CC)(CC)CC)c1OCC[N+](CC)(CC)CC` it was “inactive”. Turning to `O=C(O)c1nn(Cc2ccc(Cl)cc2Cl)c2ccccc12`, the AC50 result was “inactive”. On the same count and under the same terms, the value for `NC[C@H](O)c1ccc(O)cc1` was “inactive”. Still for that read-out and setting: the value for `Oc1ccc2c3c1O[C@H]1c4oc5ccccc5c4C[C@]4(O)[C@H](C2)N(CC2CC2)CC[C@@]314` was “inactive”.

`O=C(O)CCCc1ccc(N(CCCl)CCCl)cc1`: the AC50 result is “inactive”. On to `CC(C)C[C@H](NP(=O)(O)O[C@@H]1O[C@@H](C)[C@@H](O)[C@@H](O)[C@H]1O)C(=O)N[C@@H](Cc1c[nH]c2ccccc12)C(=O)O`, for which the AC50 entry was “inactive”.

For `O=C1C2CCN(CC2)C1(CO)CO`, the half-maximal activity concentration (AC50) is 0.631 µM (active) and the activity, negative = inhibition is -4.59% [at 11.4 µM] (inactive). For the molecule `COc1ccc(C[C@H]2NC[C@H](O)[C@@H]2OC(C)=O)cc1`, the AC50 is 3.16 µM (active). The same measure, in the same setting: in the case of `N[C@H](Cn1ccc(=O)[nH]c1=O)C(=O)O` it was “inactive”; in that of `C=C[C@H]1CN2CC[C@@H]1C[C@H]2[C@@H](O)c1ccnc2ccccc12`, “inactive”; in that of `CN1CC[C@@]2(CCCN(C(=O)c3ccncc3)C2)C1`, “inactive”. Still for that read-out and setting: the value for `c1ccc(C2CC2)c(OCC2=NCCN2)c1` was “inactive”; that for `CC(C)CN1CCC2(CC1)CCN(S(C)(=O)=O)CC2` was “inactive”. `CCCn1c(C)c(C(=O)c2ccc3ccccc3c2)c2ccccc21`: the AC50 is 2 µM (active). The same measure, in the same setting: the value for `C=CCN1CC[C@@]23c4c5ccc(O)c4O[C@H]2/C(=N\N=C2/CC[C@@]4(O)[C@H]6Cc7ccc(O)c8c7[C@@]4(CCN6CC=C)[C@@H]2O8)CC[C@]3(O)[C@@H]1C5` was “inactive”; that for `c1csc(CN2CC[C@@]3(CCCNC3)C2)n1` was “inactive”. On to `CN(CCc1ccc(Cl)c(Cl)c1)[C@H]1CCCC[C@H]1N1CCCC1`, for which the concentration at half-maximal activity (AC50) is 15.8 µM (active).

`CC1=C(O)C(=O)[C@H]2O[C@@H]2C1=O`: the AC50 is 0.158 µM (active). On the same count and under the same terms, the value for `COc1cc(CNC(=O)CCCC/C=C\C(C)C)ccc1O` was “inactive and 6.31 µM (active)”. Still for that read-out and setting: in the case of `COc1cc(CCN)ccc1O` it was “inactive”. In the case of `CC1=CC(=O)C2=C(C)C[C@@H](O)[C@@H]3[C@@H](OC(=O)[C@H]3C)[C@H]12`, the AC50 result was “inactive”. Turning to `Cc1ccc(OP(=O)(Oc2ccc(C)cc2)N2C=Cc3ccccc3[C@H]2C#N)cc1`, the AC50 is 2.51 µM (active).

On to `CCCN(CCC)[C@H]1CCc2c(F)ccc(O)c2C1`, for which the AC50 entry is “inactive”. `C[C@H]1CC[C@@]2(NC1)O[C@@H]1C[C@H]3[C@@H]4CC=C5C[C@@H](O)CC[C@]5(C)[C@@H]4CC[C@]3(C)[C@@H]1[C@@H]2C`: the AC50 entry was “inactive”. Same read-out and setting: the value for `O=C(CNS(=O)(=O)c1cccs1)N1CCC2(CC1)OCCO2` was 7.08 µM (active). Consider `COc1cc2c(cc1OC)[C@]13CC[N@+]4(C)CC5=CCO[C@H]6CC(=O)N2[C@@H]1[C@@H]6[C@@H]5C[C@]34O`, for which the activity, negative = inhibition is -1.84% [at 11.4 µM] (inactive). For `O=C(Oc1ccccc1)N1CCC2(CCN(Cc3nccs3)CC2)CC1`, the AC50 entry was “inactive”. With `COc1ccc2[nH]cc(C3=CCNCC3)c2c1`, the AC50 result was “inactive”. Same read-out and setting: the value for `COc1ccc(C2NCc3ccc4c(c3-n3cccc32)OCO4)cc1OC` (stereo unspecified) was 3.16 µM (active).

Usually AC50 stands for the midpoint of the concentration-response curve, whichever way the signal moves.
